Reference: PubChem BioAssay (NCATS)
Results filed as inconclusive are left out. Entries that show only a call come without a potency. Activity calls are given as the source filed them. Unless noted, calls come from the whole dose curve.

Experiments:
[1] = biological target: Peroxisome proliferator-activated receptor delta (Homo sapiens) (UniProt Q03181); test: qHTS assay for small molecule agonists of peroxisome proliferator-activated receptor delta signaling (AID 588534)
Procedure, shortened: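 EC50 and efficacy values derive from Hill fits of a concentration series in a beta-lactamase reporter cell assay. Exposure is 18 hrs at 37 C, with CCF4 fluorescence as the readout.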

[2] = qHTS for Inhibitors of the Functional Ribonucleoprotein Complex (vRNP) of Lassa (LASV) Arenavirus: LASV Primary Screen - GLuc reporter signal (AID 1347082; calls by dose curve; tested in HEK293 reporter line; note: nearly all actives have a fitted effect of over 60% in size)
[3] = qHTS for Inhibitors of the Functional Ribonucleoprotein Complex (vRNP) of Lassa (LASV) Arenavirus: Viability assay - alamar blue signal for LASV Primary Screen (AID 1347083; calls by dose curve; tested in HEK293 reporter line; note: nearly all actives have a fitted effect of over 80% in size; note: potency is the fitted concentration of half-maximal effect)
[4] = qHTS for Inhibitors of the Functional Ribonucleoprotein Complex (vRNP) of Lymphocytic Choriomeningitis Arenaviruses (LCMV): Viability assay - alamar blue signal for LCMV Primary Screen (AID 1347085; calls by dose curve; tested in HEK293 reporter line; note: nearly all actives have a fitted effect of over 80% in size)
[5] = biological target: Nucleoprotein (Lymphocytic choriomeningitis virus (strain Armstrong)) (UniProt P09992); test: qHTS for Inhibitors of the Functional Ribonucleoprotein Complex (vRNP) of Lymphocytic Choriomeningitis Arenaviruses (LCMV): LCMV Primary Screen - GLuc reporter signal (AID 1347086); note: nearly all actives have a fitted effect of over 70% in size
[6] = qHTS profiling of the MIPE4 collection as inhibitors of Plasmodium falciparum (3D7) proliferation (AID 743344; call rule not given here); conditions: P. falciparum 3D7 in erythrocytes, SYBR Green DNA fluorescence, 72 h; at 28.5 µM (top of the series) unless noted
Procedure, shortened: (§1)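 Parasite DNA was quantified by SYBR Green I fluorescence (ex 485, em 535 nm) after overnight lysis in saponin/Triton buffer at room temperature. Cultures at 0.3% parasitemia and 2.5% hematocrit were first exposed to compound for 72 h at 37 C; signals were normalised to artemisinin (0.29 uM) and vehicle wells.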

[7] = qHTS profiling of the MIPE4 collection as inhibitors of Plasmodium falciparum (DD2) proliferation (AID 743345; call rule not given here); conditions: P. falciparum Dd2 in erythrocytes, SYBR Green DNA, 72 h; at 28.5 µM (top of the series) unless noted
Procedure, shortened: as §1

[8] = qHTS profiling of the MIPE4 collection as inhibitors of Plasmodium falciparum (DD2) proliferation (Rep 2) (AID 743346; call rule not given here); conditions: P. falciparum Dd2 in erythrocytes, SYBR Green DNA, 72 h; at 28.5 µM (top of the series) unless noted
Procedure, shortened: as §1

[9] = qHTS profiling for inhibitors of Plasmodium falciparum (3D7) proliferation (AID 743322);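 note: infected erythrocytes exposed to compound for 72 h before lysis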; conditions: P. falciparum 3D7 proliferation; at 28.7 µM (top of the series)
Procedure, shortened: as §1

[10] = qHTS profiling for inhibitors of Plasmodium falciparum (DD2) proliferation (AID 743323; call rule not given here); conditions: lower = more inhibition; at 28.7 µM (top of the series)
Procedure, shortened: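 Parasite DNA quantified by SYBR Green fluorescence (ex 485, em 535 nm) after saponin/Triton lysis and overnight dark incubation. Cultures: 0.3% parasitemia, 2.5% hematocrit, 72 h, 37 C; data scaled between DMSO and 0.29 uM artemisinin.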

[11] = qHTS profiling for inhibitors of Plasmodium falciparum (HB3) proliferation (AID 743324; active = well fitted curve in the direction sought with a large enough effect; an effect the other way counts as inactive or inconclusive); conditions: Plasmodium falciparum HB3 blood-stage proliferation; at 28.7 µM (top of the series)
Procedure, shortened: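 SYBR Green fluorescence (485 ex/535 em) of lysed cultures, incubated overnight at room temperature in the dark, quantifies parasite DNA. Infected erythrocytes at 0.3% parasitemia and 2.5% hematocrit were exposed 72 h; values normalized to DMSO and 0.29 uM artemisinin controls.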

[12] = qHTS profiling of the MIPE4 collection as inhibitors of Plasmodium falciparum (HB3) proliferation (AID 743347; call rule not given here); conditions: P. falciparum HB3 in erythrocytes, SYBR Green DNA, 72 h; at 28.5 µM (top of the series) unless noted
Procedure, shortened: as §1

[13] = biological target: Luciferin 4-monooxygenase (Photinus pyralis) (UniProt P08659); test: Biochemical firefly luciferase enzyme assay for NPC (AID 624030; active = well fitted curve in the direction sought with a large enough effect; an effect the other way counts as inactive or inconclusive;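 note: purified P. pyralis luciferase at 10 nM with luciferin and ATP substrate; nearly all actives have a fitted effect of over 70% in size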)
Procedure, shortened: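 Purified P. pyralis luciferase at 10 nM in 50 mM Tris Acetate (final), luminescence read within 5 minutes of enzyme addition to compounds. Activity normalised to PTC124 versus DMSO; concentration-response curves classed by r2, magnitude and activity.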

[14] = biological target: Alpha-galactosidase (Coffea arabica) (UniProt Q42656); test: Counterscreen for Glucocerebrosidase Inhibitors: qHTS Assay for Coffee Bean alpha-Galactosidase at pH 4.5 (AID 957; active = well fitted curve in the direction sought with a large enough effect; an effect the other way counts as inactive or inconclusive)
Procedure, shortened: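 Quantitative HTS of compounds (0.7 nM to 77 uM) against coffee bean alpha-galactosidase at pH 4.5, measuring 4-methylumbelliferone fluorescence released from 80 uM substrate.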

[15] = biological target: Alpha-galactosidase (Coffea arabica) (UniProt Q42656); test: Counterscreen for Glucocerebrosidase Inhibitors: qHTS Assay for Coffee Bean alpha-Galactosidase at pH 5.9 (AID 998; active = well fitted curve in the direction sought with a large enough effect; an effect the other way counts as inactive or inconclusive)
Procedure, shortened: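 Enzyme 2 nM + cpd (0.7 nM–77 uM titration) + 4-MU-alpha-Gal 80 uM, pH 5.9 citrate/Tween-20, RT 20 min, NaOH/glycine stop pH 10, fluor 365/440. Normalized to no-enzyme and full-activity controls; Hill-fit AC50.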

[16] = Cytotoxicity counterscreen for inhibitors of SARS-CoV-2 cell entry (AID 1645845); note: nearly all actives have a fitted effect of over 50% in size
Procedure, shortened: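 Counterscreen run in the same HEK293-ACE2 line as the pseudotyped-particle entry assay, without particles. Viability after 48 h at 37 C was read as ATP luminescence, scaled between cell-containing and cell-free wells.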

[17] = Primary qHTS to identify inhibitors of SARS-CoV-2 cell entry (AID 1645846); conditions: activity change, negative = inhibition: at 57.1 µM (top of the series) unless noted; note: nearly all actives have a fitted effect of over 45% in size
Procedure, shortened: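 HEK293 cells stably expressing human ACE2, pre-treated 1 h with compound, then infected with MLV particles pseudotyped with Wuhan-Hu-1 spike (C-terminal 19-aa truncation). Luciferase luminescence after 48 h at 37 °C, normalised to spike PP and bald PP.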

Chain of Peroxisome proliferator-activated receptor delta (Homo sapiens) (Q03181 whole entry, looked up): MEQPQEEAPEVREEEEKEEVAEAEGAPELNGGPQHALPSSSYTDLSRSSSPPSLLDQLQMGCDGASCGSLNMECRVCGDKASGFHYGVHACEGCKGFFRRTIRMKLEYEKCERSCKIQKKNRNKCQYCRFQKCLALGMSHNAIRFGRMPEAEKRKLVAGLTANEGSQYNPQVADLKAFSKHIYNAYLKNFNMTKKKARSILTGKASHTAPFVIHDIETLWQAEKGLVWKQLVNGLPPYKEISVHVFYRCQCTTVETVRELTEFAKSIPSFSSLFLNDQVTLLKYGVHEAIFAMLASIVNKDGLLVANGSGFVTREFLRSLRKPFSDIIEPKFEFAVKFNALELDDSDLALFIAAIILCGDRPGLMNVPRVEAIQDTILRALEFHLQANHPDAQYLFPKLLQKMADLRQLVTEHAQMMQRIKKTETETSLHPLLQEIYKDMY
Chain of Nucleoprotein (Lymphocytic choriomeningitis virus (strain Armstrong)) (P09992 whole entry, looked up): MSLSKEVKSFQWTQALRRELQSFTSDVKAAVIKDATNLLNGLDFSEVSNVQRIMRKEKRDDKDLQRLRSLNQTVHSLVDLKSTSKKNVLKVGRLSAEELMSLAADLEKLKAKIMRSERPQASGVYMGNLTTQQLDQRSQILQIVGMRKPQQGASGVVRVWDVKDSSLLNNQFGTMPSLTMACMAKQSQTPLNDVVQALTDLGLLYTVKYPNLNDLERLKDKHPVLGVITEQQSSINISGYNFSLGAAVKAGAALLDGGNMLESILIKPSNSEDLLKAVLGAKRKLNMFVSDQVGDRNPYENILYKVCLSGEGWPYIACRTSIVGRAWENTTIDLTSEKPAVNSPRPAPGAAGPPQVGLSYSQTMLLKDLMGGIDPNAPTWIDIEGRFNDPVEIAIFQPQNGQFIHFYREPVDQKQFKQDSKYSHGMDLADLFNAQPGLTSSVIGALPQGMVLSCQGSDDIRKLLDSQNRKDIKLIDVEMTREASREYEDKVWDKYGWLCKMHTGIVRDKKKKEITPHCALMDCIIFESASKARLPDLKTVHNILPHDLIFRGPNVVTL
Chain of Alpha-galactosidase (Coffea arabica) (Q42656 whole entry, looked up): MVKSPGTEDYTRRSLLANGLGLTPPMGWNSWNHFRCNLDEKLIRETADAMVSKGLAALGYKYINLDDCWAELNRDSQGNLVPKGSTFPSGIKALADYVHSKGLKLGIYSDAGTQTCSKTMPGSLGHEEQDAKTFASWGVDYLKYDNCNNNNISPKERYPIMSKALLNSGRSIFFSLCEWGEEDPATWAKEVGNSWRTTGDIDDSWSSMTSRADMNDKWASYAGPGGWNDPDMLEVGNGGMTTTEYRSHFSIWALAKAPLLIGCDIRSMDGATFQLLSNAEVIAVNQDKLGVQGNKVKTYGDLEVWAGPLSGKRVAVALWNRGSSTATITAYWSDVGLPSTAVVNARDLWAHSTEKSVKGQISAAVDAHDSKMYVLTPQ
Chain of Luciferin 4-monooxygenase (Photinus pyralis) (P08659 whole entry, looked up): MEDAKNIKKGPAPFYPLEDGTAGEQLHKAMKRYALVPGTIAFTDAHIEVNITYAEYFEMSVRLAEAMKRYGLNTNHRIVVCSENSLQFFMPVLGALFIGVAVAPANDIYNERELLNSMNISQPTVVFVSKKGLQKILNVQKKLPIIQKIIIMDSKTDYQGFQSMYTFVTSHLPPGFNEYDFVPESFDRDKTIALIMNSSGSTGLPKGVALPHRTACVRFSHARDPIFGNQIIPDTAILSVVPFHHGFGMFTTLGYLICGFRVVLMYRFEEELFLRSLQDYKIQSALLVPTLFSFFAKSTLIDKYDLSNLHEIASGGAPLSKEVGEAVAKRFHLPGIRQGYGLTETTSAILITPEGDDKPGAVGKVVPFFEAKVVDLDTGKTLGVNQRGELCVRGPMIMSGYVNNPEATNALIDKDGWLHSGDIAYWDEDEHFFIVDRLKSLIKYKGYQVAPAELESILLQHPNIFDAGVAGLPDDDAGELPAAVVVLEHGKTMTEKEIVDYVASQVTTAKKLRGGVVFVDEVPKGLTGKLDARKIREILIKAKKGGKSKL

**Q.** With CC(C)Nc1nc(N)nc(Cl)n1 as the compound, how does the Potency [1] read?
**A.** Its Potency is “inactive”.

**Q.** What about the Potency [2] of the same compound?
**A.** The Potency was “inactive”.

**Q.** What about the Potency [3] of the same compound?
**A.** Its Potency is “inactive”.

**Q.** What about the Potency [4] of the same compound?
**A.** The Potency was “inactive”.

**Q.** What about the Potency [5] of the same compound?
**A.** The Potency was “inactive”.

**Q.** For CC1=C(/C=C/C(C)=C/C=C/C(C)=C\C=O)C(C)(C)CCC1, which Potency [1] is on record?
**A.** Its Potency is “inactive”.

**Q.** And the Potency [2]?
**A.** The Potency was “inactive”.

**Q.** What about the Potency [3] of the same compound?
**A.** Its Potency is “inactive”.

**Q.** And the Potency [4]?
**A.** Its Potency is “inactive”.

**Q.** What about the Potency [5] of the same compound?
**A.** The Potency was “inactive”.

**Q.** Which parasite growth, % of DMSO control [6] does the source give for C[C@H]1[C@H](NC(=O)C(=NOC(C)(C)C(=O)O)c2csc(N)n2)C(=O)N1S(=O)(=O)O here?
**A.** Its parasite growth, % of DMSO control is 97.7%.

**Q.** And the parasite growth remaining, % of DMSO control (lower = more inhibition) [7]?
**A.** Its parasite growth remaining, % of DMSO control (lower = more inhibition) is 91.7%.

**Q.** And the parasite growth, % of control (lower = inhibition) [8]?
**A.** Its parasite growth, % of control (lower = inhibition) is 91.7%.

**Q.** And the Potency [2]?
**A.** Its Potency is “inactive”.

**Q.** And the Potency [3]?
**A.** The Potency was “inactive”.

**Q.** And the Potency [4]?
**A.** Its Potency is “inactive”.

**Q.** And the Potency [5]?
**A.** Its Potency is “inactive”.

**Q.** Which results are given for O=C(C[C@@H]1NCCC[C@@H]1O)Cn1cnc2ccccc2c1=O?
**A.** remaining parasite growth % (stronger effect = lower value) [9]: -0.414%; activity, percent of control [10]: -0.451%; remaining proliferation (% of control), lower = more inhibition [11]: -0.569%; parasite growth, % of DMSO control [6]: 4.79%; parasite growth remaining, % of DMSO control (lower = more inhibition) [7]: 6.53%; parasite growth, % of control (lower = inhibition) [8]: 22.5%; growth, % of control [12]: 5.66%; Potency [2]: inactive; Potency [3]: inactive; Potency [4]: inactive; Potency [5]: inactive

**Q.** Which results are given for CC/C=C\CCOC(=O)c1ccccc1O?
**A.** Potency [1]: inactive; Potency [2]: inactive; Potency [3]: inactive; Potency [4]: inactive; Potency [5]: inactive

**Q.** With CC(C)=CCCC(C)CCO (stereo not drawn) as the compound, how does the Potency [1] read?
**A.** The Potency was “inactive”.

**Q.** What about the Potency [2] of the same compound?
**A.** Its Potency is “inactive”.

**Q.** What about the Potency [3] of the same compound?
**A.** Its Potency is “inactive”.

**Q.** What about the Potency [4] of the same compound?
**A.** Its Potency is “inactive”.

**Q.** What about the Potency [5] of the same compound?
**A.** The Potency was “inactive”.

**Q.** What does the source list for CCCCC(CC)C(=O)O (stereo not drawn)?
**A.** Potency [1]: inactive; Potency [2]: inactive; Potency [3]: inactive; Potency [4]: inactive; Potency [5]: inactive

**Q.** With O=C(O)/C=C/C(=O)O as the compound, how does the Potency [1] read?
**A.** The Potency was “inactive”.

**Q.** And the Potency [13]?
**A.** The Potency was “inactive”.

**Q.** And the Potency [2]?
**A.** The Potency was “inactive”.

**Q.** What about the Potency [3] of the same compound?
**A.** The Potency was “inactive”.

**Q.** And the Potency [4]?
**A.** Its Potency is “inactive”.

**Q.** What about the Potency [5] of the same compound?
**A.** Its Potency is “inactive”.

**Q.** With CC(C)=CCC/C(C)=C/CC/C(C)=C/CO as the compound, how does the Potency [1] read?
**A.** Its Potency is “inactive”.

**Q.** What about the Potency [2] of the same compound?
**A.** Its Potency is “inactive”.

**Q.** And the Potency [3]?
**A.** The Potency was “inactive”.

**Q.** What about the Potency [4] of the same compound?
**A.** Its Potency is “inactive”.

**Q.** What about the Potency [5] of the same compound?
**A.** The Potency was “inactive”.

**Q.** Which results are given for c1ccc2c(c1)ccc1ccccc12?
**A.** Potency [1]: inactive; Potency [2]: inactive; Potency [3]: inactive; Potency [4]: inactive; Potency [5]: inactive

**Q.** Which Potency [1] does the source give for CC(=O)OC/C=C(\C)CCC=C(C)C here?
**A.** The Potency was “inactive”.

**Q.** And the Potency [2]?
**A.** Its Potency is “inactive”.

**Q.** What about the Potency [3] of the same compound?
**A.** Its Potency is “inactive”.

**Q.** What about the Potency [4] of the same compound?
**A.** The Potency was “inactive”.

**Q.** What about the Potency [5] of the same compound?
**A.** Its Potency is “inactive”.

**Q.** With C=C1C[C@@]2(O)O[C@@]3(C[C@H]2C(C)C)[C@H](C)CC[C@H]13 as the compound, how does the parasite growth, % of DMSO control [6] read?
**A.** The parasite growth, % of DMSO control was 70.7%.

**Q.** What about the parasite growth remaining, % of DMSO control (lower = more inhibition) [7] of the same compound?
**A.** Its parasite growth remaining, % of DMSO control (lower = more inhibition) is 75.7%.

**Q.** What about the parasite growth, % of control (lower = inhibition) [8] of the same compound?
**A.** Its parasite growth, % of control (lower = inhibition) is 48.2%.

**Q.** And the growth, % of control [12]?
**A.** The growth, % of control was 68.4%.

**Q.** What about the Potency [2] of the same compound?
**A.** The Potency was “inactive”.

**Q.** What about the Potency [3] of the same compound?
**A.** Its Potency is “inactive”.

**Q.** What about the Potency [4] of the same compound?
**A.** The Potency was “inactive”.

**Q.** And the Potency [5]?
**A.** The Potency was “inactive”.

**Q.** For C=CC(=C)CCC=C(C)C, which Potency [1] is on record?
**A.** The Potency was “inactive”.

**Q.** And the Potency [2]?
**A.** The Potency was “inactive”.

**Q.** And the Potency [3]?
**A.** Its Potency is “inactive”.

**Q.** What about the Potency [4] of the same compound?
**A.** The Potency was “inactive”.

**Q.** And the Potency [5]?
**A.** Its Potency is “inactive”.

**Q.** With O=Nc1c(-c2c(O)[nH]c3cc(Br)ccc23)[nH]c2ccccc12 as the compound, how does the outcome [14] read?
**A.** Its outcome is “inactive”.

**Q.** What about the outcome [15] of the same compound?
**A.** Its outcome is “inactive”.

**Q.** What about the Potency [2] of the same compound?
**A.** The Potency was “inactive”.

**Q.** And the Potency [3]?
**A.** Its Potency is 15.8 µM (active).

**Q.** What about the Potency [4] of the same compound?
**A.** Its Potency is “inactive”.

**Q.** And the Potency [5]?
**A.** The Potency was “inactive”.

**Q.** Which Potency [2] does the source give for NC(=O)c1noc([C@H](CCCC2CCCCC2)CC(=O)NO)n1 here?
**A.** The Potency was “inactive”.

**Q.** What about the Potency [3] of the same compound?
**A.** Its Potency is “inactive”.

**Q.** And the Potency [4]?
**A.** The Potency was “inactive”.

**Q.** What about the Potency [16] of the same compound?
**A.** Its Potency is “inactive”.

**Q.** What about the activity change, negative = inhibition [17] of the same compound?
**A.** Its activity change, negative = inhibition is -13.6%.

**Q.** What does the source list for NC[C@H]1O[C@H](O[C@@H]2[C@@H](O)[C@@H](O[C@H]3O[C@H](CO)[C@@H](O)[C@H](N)[C@@H]3O)[C@H](N)C[C@@H]2N)[C@H](O)[C@@H](O)[C@H]1O?
**A.** Potency [2]: inactive; Potency [3]: inactive; Potency [4]: inactive; Potency [16]: inactive; activity change, negative = inhibition [17]: -26.9%
